Consider nine compounds from PubChem BioAssay (Tox21).

The structures appear in SMILES notation. Values without a mark were called inactive. Results filed as inconclusive are left out. Active and inactive are the calls of the source. Unless noted, the call rests on the fitted dose curve.

Experiment [1] can be described thus: Nuclear factor erythroid 2-related factor 2/antioxidant responsive element (Nrf2/ARE) small molecule agonists: qHTS cell viability counter screen in human keratinocytes (AID 1919968; active means well fitted curve in the direction sought with a large enough effect in the repeat runs; an effect the other way counts as inactive or inconclusive; further: nearly all actives have a fitted effect of over 55% in size). The method in brief: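 Cytotoxicity was multiplexed with the Nrf2/ARE luciferase assay in the same wells. Stably transfected HaCaT keratinocytes were treated with test compounds for 23 h at 37 C. Cell viability was then measured by CellTiter-Fluor fluorescence.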
In general terms: qHTS replaces the single test concentration by a dilution series.

Experiment [2] can be described thus: Nuclear factor erythroid 2-related factor 2/antioxidant responsive element (Nrf2/ARE) small molecule agonists: luciferase reporter gene qHTS assay in human keratinocytes (AID 1919969). Further: nearly all actives have a fitted effect of over 35% in size. Further: potency means the concentration at half of the fitted maximal effect. A general note: In a reporter assay the amount or activity of a reporter protein is the signal.
Experiment [3] addresses Gonadotropin-releasing hormone receptor (Homo sapiens) (UniProt P30968). As to the kind of experiment: Human gonadotropin-releasing hormone receptor (GnRHR) small molecule agonists, calcium flux assay in GnRHR-HEK293 cells (AID 1920063). Further: nearly all actives have a fitted effect of over 35% in size. The method in brief:
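Agonist activity was measured as intracellular calcium flux in HEK293 cells engineered to stably express human GnRHR. After dye loading for 1 hour at 37 C, compounds in DMSO were added and fluorescence was followed for 3 minutes.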
For orientation: A change in cytosolic calcium serves as a functional read-out for many receptors and channels.

In experiment [4] the target is KiSS-1 receptor (Homo sapiens) (UniProt Q969F8). As to the kind of experiment: Human kisspeptin (KISS1R) small molecule agonists, calcium flux assay in KISS1R-HEK293 cells (AID 1920064; active means well fitted curve in the direction sought with a large enough effect in the repeat runs; an effect the other way counts as inactive or inconclusive). The method in brief:
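Agonist activity is monitored as intracellular calcium rise in engineered HEK293 cells carrying human KISS1R. Cells are dye-loaded for 1 h at 37 C before compound addition, and fluorescence is recorded for 3 min.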

Experiment [5] can be described thus: G protein-coupled receptor (GPCR) small molecule agonists, calcium flux assay: HEK293 wild type cell line counter screen (AID 1920065). The method in brief: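 Seed cells, incubate 18 h (37 C, 5% CO2); add calcium dye, 1 h at 37 C; pin-transfer compounds, ATP control or DMSO; read fluorescence 480/540 nm each second for 3 min.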
Experiment [6] can be described thus: p53 small molecule agonists, cell-based qHTS assay with human liver microsomes: qHTS cell viability counter screen (AID 1963579). Further: nearly all actives have a fitted effect of over 45% in size. Further: potency means the concentration at half of the fitted maximal effect. The method in brief:
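Tox21 library compounds, delivered from DMSO stocks, were tested on p53RE-bla cells together with 0.5 mg/mL human liver microsomes and 0.5 mg/mL NADPH (final) over 16 h at 37 C; CellTiter-Glo luminescence served as the cytotoxicity measure.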

Experiment [7] in a line: p53 small molecule agonists, cell-based qHTS assay with rat liver microsomes: qHTS cell viability counter screen (AID 1963580). Further: nearly all actives have a fitted effect of over 45% in size. The method in brief:
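Cytotoxicity counter screen: intracellular ATP measured by CellTiter-Glo luminescence in the same wells as the beta-lactamase reporter read, on HCT-116 p53RE-bla cells exposed 16 h at 37 C to compounds with rat liver microsomes and NADPH, each 0.5 mg/mL final.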

Experiment [8] addresses 5-hydroxytryptamine receptor 2A (Homo sapiens) (UniProt P28223). As to the kind of experiment: 5-hydroxytryptamine receptor 2A (HTR2A) small molecule antagonists, cell-based qHTS assay (AID 1963586). Further: nearly all actives have a fitted effect of over 45% in size. Further: potency means the concentration at half of the fitted maximal effect. The method in brief:
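CHO cells stably expressing human HTR2A were plated for 18 h at 37 C, then loaded with calcium dye for 1 h. Compounds were preincubated 5 min at room temperature before DOI (4 nM solution) was added. Kinetic fluorescence was read for 3 min.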

Experiment [9] has the same target. As to the kind of experiment: 5-hydroxytryptamine receptor 2A (HTR2A) small molecule agonists, cell-based qHTS assay (AID 1963587). Further: nearly all actives have a fitted effect of over 30% in size. The method in brief:
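CHO cells stably expressing human HTR2A, plated 18 h, loaded with calcium dye 1 h at 37 C. Agonist mode: compounds added and intracellular calcium fluorescence recorded kinetically for 2 min at 1 sec intervals.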

Experiment [10] concerns the target Muscarinic acetylcholine receptor M1 (Homo sapiens) (UniProt P11229). As to the kind of experiment: Cholinergic receptor muscarinic 1 (CHRM1) small molecule antagonists, cell-based qHTS assay (AID 1963588). Further: nearly all actives have a fitted effect of over 40% in size. The method in brief:
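Compounds were tested at 15 concentrations in three independent runs. Dye-loaded CHRM1-CHO cells were exposed 5 min at room temperature before stimulation by acetylcholine added at 50nM. Intracellular calcium was read kinetically on FDSS for 3 min.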

The target is the same in experiment [11]. As to the kind of experiment: Cholinergic receptor muscarinic 1 (CHRM1) small molecule agonists, cell-based qHTS assay (AID 1963589). Further: nearly all actives have a fitted effect of over 35% in size. The method in brief:
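Cells were plated and incubated 18 h at 37 C/5% CO2, loaded with calcium dye for 1 h at 37 C, then treated with compounds in DMSO. Fluorescence was recorded kinetically at 1 sec intervals.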

Experiment [12] can be described thus: cAMP Responsive Elements (CRE) small molecule agonists, cell-based qHTS assay (AID 1963590). The method in brief:
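Cells carrying a CRE-driven beta-lactamase reporter (HEK 293T) are seeded, incubated overnight (18 h), and treated with test compounds for 3 h at 37 C; reporter activity is then detected with a FRET substrate after 2 h at room temperature.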

A short description of experiment [13]: cAMP Responsive Elements (CRE) small molecule antagonists, cell-based qHTS assay (AID 1963591; active means well fitted inhibition curve with a large enough effect in the signal ratio in the repeat runs, not every such curve was filed as active; the % refers to the signal ratio). The method in brief: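 Cells (CRE-bla HEK 293T, DMEM with 10% dialyzed FBS and 25 mM HEPES) are seeded and incubated 18 h. Compounds are added with NKH477 agonist at 0.25 uM final for 3 h, then FRET substrate for 2 h.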
Experiment [14] deals with Beta-2 adrenergic receptor (Homo sapiens) (UniProt P07550). As to the kind of experiment: Adrenergic beta2 receptor (ADRB2) small molecule antagonists, cell-based qHTS assay (AID 1963592). Further: series mostly up to about 92 µM; nearly all actives have a fitted effect of over 50% in size. The method in brief: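 Assay format: CHO-ADRB2 cells, 18-20hr seeding at 37C/5% CO2, then compound plus 1nM isoproterenol agonist mix for 0.5hr RT. Homogeneous time-resolved fluorescence cAMP detection after 1hr, expressed as 665/615 nm ratio.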
Sequence of Beta-2 adrenergic receptor (Homo sapiens) (P07550 whole entry, looked up): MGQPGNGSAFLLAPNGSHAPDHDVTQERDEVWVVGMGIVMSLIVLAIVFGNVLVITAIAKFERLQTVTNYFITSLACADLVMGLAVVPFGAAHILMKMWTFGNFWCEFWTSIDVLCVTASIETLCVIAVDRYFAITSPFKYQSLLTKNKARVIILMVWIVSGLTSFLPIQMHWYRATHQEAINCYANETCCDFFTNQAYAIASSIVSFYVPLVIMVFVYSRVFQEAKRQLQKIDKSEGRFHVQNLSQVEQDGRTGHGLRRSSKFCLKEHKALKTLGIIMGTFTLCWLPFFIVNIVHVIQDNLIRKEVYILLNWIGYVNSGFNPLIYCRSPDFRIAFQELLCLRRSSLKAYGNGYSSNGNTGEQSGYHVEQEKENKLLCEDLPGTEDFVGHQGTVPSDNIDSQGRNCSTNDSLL

Experiment [15] addresses D(2) dopamine receptor (Homo sapiens) (UniProt P14416). As to the kind of experiment: Dopamine D2 receptor (DRD2) small molecule agonists, cell-based qHTS assay (AID 1963594). Further: nearly all actives have a fitted effect of over 35% in size. Further: potency means the concentration at half of the fitted maximal effect. The method in brief:
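HEK293 cells stably expressing human DRD2, pre-treated with PDE inhibitor Ro20-1724 (0.1 mM final) and compound 10 min at room temperature, then stimulated with NKH477 (200nM […]) for 30 min. cAMP read by HTRF (665/620 nm).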

The target is the same in experiment [16]. As to the kind of experiment: Dopamine D2 receptor (DRD2) small molecule antagonists, cell-based qHTS assay (AID 1963595; active means well fitted inhibition curve with a large enough effect in the signal ratio in the repeat runs, with a control signal flat; the % refers to the signal ratio). The method in brief:
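Antagonist mode in DRD2-HEK293 cells: after compound addition with 0.1 mM Ro20-1724, cells received quinpirole (12 nM) and NKH477 (200 nM) for 30 min at room temperature; HTRF cAMP read after 1 h detection.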

A short description of experiment [17]: p53 small molecule agonists, cell-based qHTS assay: qHTS cell viability counter screen (AID 1963581). Further: nearly all actives have a fitted effect of over 45% in size. The method in brief: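 Viability was counter-screened in parallel with the p53 agonist reporter by measuring intracellular ATP luminescence in the same HCT-116 p53RE-bla wells after 16 h compound treatment at 37 C.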
The target of experiment [18] is Beta-2 adrenergic receptor (Homo sapiens) (UniProt P07550). As to the kind of experiment: Adrenergic beta2 receptor (ADRB2) small molecule agonists, cell-based qHTS assay (AID 1963593).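 Further: CHO cells stably overexpressing human ADRB2.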 The method in brief: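 CHO cells stably over-expressing ADRB2 were plated overnight at 37C, then dosed with compounds plus a stimulation mix containing 100uM IBMX and 25uM Ro-20-1724 for 0.5hr at room temperature. cAMP was measured by HTRF competition, 1hr.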
On the % scale 0 is the no-effect control and ±100 the full control effect.

Sequence of KiSS-1 receptor (Homo sapiens) (Q969F8 whole entry, looked up): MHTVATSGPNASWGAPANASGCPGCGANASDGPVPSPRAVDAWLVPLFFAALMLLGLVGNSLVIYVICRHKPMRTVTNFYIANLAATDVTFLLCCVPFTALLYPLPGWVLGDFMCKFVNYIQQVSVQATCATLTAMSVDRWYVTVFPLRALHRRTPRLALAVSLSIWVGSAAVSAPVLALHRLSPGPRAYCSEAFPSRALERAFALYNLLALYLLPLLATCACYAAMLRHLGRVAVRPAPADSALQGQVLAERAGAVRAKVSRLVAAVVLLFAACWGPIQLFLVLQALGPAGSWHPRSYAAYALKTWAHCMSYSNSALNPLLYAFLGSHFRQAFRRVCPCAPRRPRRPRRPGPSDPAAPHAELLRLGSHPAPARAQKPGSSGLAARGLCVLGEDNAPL
Sequence of D(2) dopamine receptor (Homo sapiens) (P14416 whole entry, looked up): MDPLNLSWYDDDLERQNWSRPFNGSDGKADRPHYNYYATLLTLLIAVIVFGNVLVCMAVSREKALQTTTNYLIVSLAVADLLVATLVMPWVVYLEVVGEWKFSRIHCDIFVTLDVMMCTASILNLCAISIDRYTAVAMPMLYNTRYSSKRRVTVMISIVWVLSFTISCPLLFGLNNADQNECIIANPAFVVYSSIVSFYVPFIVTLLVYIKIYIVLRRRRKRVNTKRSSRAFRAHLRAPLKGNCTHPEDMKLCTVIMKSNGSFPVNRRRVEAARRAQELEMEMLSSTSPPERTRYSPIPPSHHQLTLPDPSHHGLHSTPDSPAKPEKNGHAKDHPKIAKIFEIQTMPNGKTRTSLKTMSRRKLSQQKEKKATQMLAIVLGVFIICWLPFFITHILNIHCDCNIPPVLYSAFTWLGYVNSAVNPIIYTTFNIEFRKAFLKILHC
Sequence of Gonadotropin-releasing hormone receptor (Homo sapiens) (P30968 whole entry, looked up): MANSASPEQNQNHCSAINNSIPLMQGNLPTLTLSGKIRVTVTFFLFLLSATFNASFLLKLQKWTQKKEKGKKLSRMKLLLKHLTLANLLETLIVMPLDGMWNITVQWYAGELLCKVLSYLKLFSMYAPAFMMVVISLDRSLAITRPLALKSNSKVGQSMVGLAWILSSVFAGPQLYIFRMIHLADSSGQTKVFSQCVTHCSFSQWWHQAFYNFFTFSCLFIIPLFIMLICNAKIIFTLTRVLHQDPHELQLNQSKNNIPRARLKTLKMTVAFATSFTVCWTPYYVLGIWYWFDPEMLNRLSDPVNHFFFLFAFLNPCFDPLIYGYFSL
Sequence of 5-hydroxytryptamine receptor 2A (Homo sapiens) (P28223 whole entry, looked up): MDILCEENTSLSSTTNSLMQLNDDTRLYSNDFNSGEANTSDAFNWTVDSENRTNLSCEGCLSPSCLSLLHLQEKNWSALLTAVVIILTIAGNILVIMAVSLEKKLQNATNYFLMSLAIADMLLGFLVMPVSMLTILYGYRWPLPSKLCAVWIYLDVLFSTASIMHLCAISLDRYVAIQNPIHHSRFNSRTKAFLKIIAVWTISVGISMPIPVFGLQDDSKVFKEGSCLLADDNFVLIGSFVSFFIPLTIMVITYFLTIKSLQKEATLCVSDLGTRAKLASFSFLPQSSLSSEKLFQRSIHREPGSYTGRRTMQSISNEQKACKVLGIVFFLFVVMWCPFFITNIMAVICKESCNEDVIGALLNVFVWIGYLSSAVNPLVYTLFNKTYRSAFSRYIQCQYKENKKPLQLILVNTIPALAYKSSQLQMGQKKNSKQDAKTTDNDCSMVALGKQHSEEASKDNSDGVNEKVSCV
Sequence of Muscarinic acetylcholine receptor M1 (Homo sapiens) (P11229 whole entry, looked up): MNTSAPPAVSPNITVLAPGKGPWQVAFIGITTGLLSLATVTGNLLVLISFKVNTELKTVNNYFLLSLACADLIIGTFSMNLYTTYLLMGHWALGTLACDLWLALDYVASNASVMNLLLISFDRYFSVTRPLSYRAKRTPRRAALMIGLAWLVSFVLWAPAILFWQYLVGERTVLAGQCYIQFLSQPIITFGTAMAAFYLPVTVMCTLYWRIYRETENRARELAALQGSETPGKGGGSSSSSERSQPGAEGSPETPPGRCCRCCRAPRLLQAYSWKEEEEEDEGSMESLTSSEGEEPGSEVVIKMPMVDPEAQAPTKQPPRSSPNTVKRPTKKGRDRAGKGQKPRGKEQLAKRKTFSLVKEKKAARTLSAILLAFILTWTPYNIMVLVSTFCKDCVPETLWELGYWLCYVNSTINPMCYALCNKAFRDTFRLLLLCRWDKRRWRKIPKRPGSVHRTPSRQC

With `C=CC(=O)NC(C)(C)C`, the Potency entry in experiment [1], in [2], in experiment [3], in experiment [4], in [5] and in experiment [6] was “inactive” in each case. Besides, the Potency result in experiment [7], in [8], in experiment [9], in experiment [10], in experiment [11] and in [12] was “inactive” each time. The Potency result in [13], in [14], in experiment [15] and in experiment [16] was “inactive” each time.

As for `CC(C)C[C@H]1C(=O)N2CCC[C@H]2[C@]2(O)O[C@](NC(=O)[C@@H]3C=C4c5cccc6[nH]c(Br)c(c56)C[C@H]4N(C)C3)(C(C)C)C(=O)N12`, the Potency result in [1], in experiment [2], in experiment [3], in experiment [4], in experiment [5] and in experiment [6] was “inactive” each time. Moreover, the Potency result in [7], in experiment [17], in experiment [12], in [13] and in experiment [16] was “inactive” in each case. Besides, the Potency in experiment [15] is 0.0923 µM (active).

In the case of `Cc1ccc(N)cc1O`, the Potency result in experiment [1], in [3], in [4], in experiment [5], in [7] and in experiment [8] was “inactive” each time. For the same compound, the Potency entry in [9], in experiment [10] and in [11] was “inactive” throughout. Further, the Potency is 24.3 µM (active) in experiment [2] and 40.8 µM (active) in [6].

Turning to `CCc1ccccc1`, the Potency entry in experiment [1], in [2], in experiment [3], in experiment [4], in [5] and in experiment [6] was “inactive” each time. Further, the Potency entry in experiment [7], in [17], in [9], in experiment [11], in [13] and in experiment [14] was “inactive” each time. The Potency entry in [18], in experiment [15] and in [16] was “inactive” in each case.

With `Cc1onc(-c2ccccc2Cl)c1C(=O)N[C@@H]1C(=O)N2[C@@H]1SC(C)(C)[C@@H]2C(=O)O`, the Potency result in experiment [1], in experiment [2], in [3], in experiment [4], in experiment [5] and in experiment [6] was “inactive” in each case. Further, the Potency result in experiment [7], in experiment [17], in experiment [12], in experiment [13], in experiment [14] and in experiment [18] was “inactive” each time. Further, the Potency entry in [15] and in [16] was “inactive” each time.

In the case of `CN(C)CCOCCO`, the Potency entry in experiment [1], in experiment [2], in [3], in [4], in [5] and in experiment [6] was “inactive” in each case. Besides, the Potency result in experiment [7], in experiment [8], in [10], in [11], in experiment [12] and in experiment [14] was “inactive” each time. Besides, the Potency result in [16] was “inactive”.

Regarding `CC(C)COC(=O)COc1ccc(Cl)cc1Cl`, the Potency result in experiment [1], in [2], in experiment [3], in [4], in experiment [5] and in experiment [6] was “inactive” throughout. For the same compound, the Potency entry in experiment [7], in experiment [8], in experiment [9], in experiment [10], in [11] and in experiment [14] was “inactive” in each case. Moreover, the Potency entry in experiment [16] is “inactive”.

With `COC=O`, the figures for the activity change, negative = cytotoxicity in experiment [1], in [6] and in [17] were -1.85% [at 8.39 µM], -1.32% [at 5.99 µM] and -1.7% [at 5.99 µM], respectively. For the same compound, in experiment [2], the activity, positive = activation was -9.06% [at 8.39 µM]. In addition, in experiment [3], the activity change is -1.66% [at 5.22 µM, hits give high values]. Also, the activation is -0.791% [at 6.97 µM] in experiment [4]; 2.54% [at 5.23 µM] in [5]; -0.022% [at 7.02 µM] in [9]; -0.541% [at 6.97 µM] in experiment [11]; -0.656% [at 8.39 µM] in experiment [12]. The Potency in [8] was 3.09 µM (active). The activity, negative = inhibition in experiment [10] is 1.52% [at 5.58 µM]. The activity change, negative = inhibition in experiment [13] was 12.8% [at 8.39 µM]; in experiment [14] it was 14.4% [at 8.39 µM]; in experiment [16], -12.2% [at 8.38 µM].

Take `CC1(C)SC(C)(C)SC(C)(C)S1`: the Potency result in experiment [1], in experiment [2], in experiment [3], in experiment [4], in experiment [5] and in [6] was “inactive” in each case. For the same compound, the Potency entry in experiment [17], in experiment [8], in experiment [9], in experiment [10], in [11] and in experiment [12] was “inactive” each time. In addition, the Potency entry in experiment [13], in experiment [14], in [18] and in [15] was “inactive” throughout.
